Sm TGR inh = blocks Schistosoma mansoni thioredoxin glutathione reductase | 3% of 360,000 active | Q962Y6 | Potency, µM (doses to about 114 µM), for the others: at the highest dose activity change, negative = inhibition, actives largely listed as inhibitors | purified TGR, DTNB reduction, TNB absorbance 405 nm; also: % is scaled to controls: 0 for no effect and ±100 for the full control effect; nearly all actives have a fitted effect of over 60% in size
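TGR 20 nM + NADPH 100 uM (dispensed conc.), cpd preinc 15 min RT; start with NADPH (500 uM addition) then DTNB (15 mM addition). Kinetic TNB absorbance, 405 nm filter. Four-parameter Hill fit across titration.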
SARS PLpro yeast = inhibitors of SARS-CoV papain-like protease in yeast. S. cerevisiae expressing SARS-CoV PLpro, growth rescue. Potency, µM (doses to about 32.9 µM), without a hit: at the highest dose activity, positive = growth rescue, usual class: activators. 0.19% of 330,000 active. AID 485353; calls by dose curve; also: 0% is about no effect; nearly all actives have a fitted effect of over 55% in size
Pf growth 96h = P. falciparum growth inhibition at 96 hours | P. falciparum luciferase reporter growth, 96 h | Potency, µM (titrated, usually from 28.7 µM), for inactives: at the highest dose activity change, negative = inhibition, most hits filed as inhibitors | 6.9% of 320,000 active | AID 504834; also: % is scaled to controls: 0 for no effect and ±100 for the full control effect
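Luminescence readout: decreased luciferase signal marks inhibited growth of reporter-expressing P. falciparum in infected red cells (2% hematocrit, 0.05% parasitemia final), exposed to compound two generations (96 h, 37 C, 5% CO2).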
Pf growth 48h = inhibits P. falciparum growth in the first generation, 48 h | P. falciparum luciferase growth in erythrocytes, 48 h | Potency, µM (highest dose often 28.7 µM), for inactives: at the highest dose activity change, negative = inhibition, most hits filed as inhibitors | 5.9% of 310,000 active | AID 504832; also: % is scaled to controls: 0 for no effect and ±100 for the full control effect
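Luciferase-expressing P. falciparum in infected erythrocytes (2% hematocrit, 0.1% parasitemia final) in RPMI 1640/0.5% Albumax were exposed to compound for 48 hours at 37 C, 5% CO2; growth read as luminescence.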
* hit, by the source's call; ? = inconclusive; / = no result shown. A selection: hits, their analogues and other compounds. The true share with any hit is near 12%. Unless noted, calls follow the shape of the dose curve; as a rule, active = well fitted curve in the direction sought with a large enough effect; inconclusive = small, poorly fitted or top-dose-only effect, or another doubt; inactive = no such curve, though single readings can be large; an effect the other way counts as inactive or inconclusive. Potency is read from the fitted curve at half-maximal effect.

SMILES	Sm TGR inh	SARS PLpro yeast	Pf growth 96h	Pf growth 48h
CC(=O)c1cccc(NC(=O)C2CC(=O)N(c3cccc(C)c3C)C2)c1 (stereo unspecified)	-1%	14%	21%	1.5µM*
O=C(CCSCCc1ccccn1)Nc1ccc(Cc2ccncc2)cc1	?	1%	12µM*	?
COc1ccccc1NC(=O)c1cc2c(=O)n(Cc3cccs3)ccc2nc1C	-2%	/	/	/
CCNS(=O)(=O)c1ccc(NC(=O)c2ccc(Cn3cc(Br)cn3)o2)cc1	0%	-8%	12µM*	-24%
COc1cccc(N2CCN(C(=O)c3ccc(CS(=O)c4ccc(Cl)cc4)o3)CC2)c1 (stereo unspecified)	-14%	11%	13µM*	?
CC1CCN(S(=O)(=O)c2ccc(C(=O)Nc3nnc(-c4ccccn4)o3)cc2)CC1	2%	-1%	124%	-2%
Cc1nc2c(C(=O)NCCc3ccccc3Cl)c[nH]n2c(=O)c1Cl	-25%	-22%	10µM*	5%
CCCC(C)C(=O)Nc1nc(C)c(-c2csc(Nc3ccccc3OC)n2)s1 (stereo unspecified)	5%	1%	9.3µM*	?
O=C(OCC1CCCO1)c1ccc2c(c1)N(Cc1cccc(Cl)c1)C(=O)c1ccccc1S2(=O)=O (stereo unspecified)	11%	/	/	/
C[C@@]12CCC=C[C@H]1[C@H](c1ccc(C(F)(F)F)cc1)N(Cc1ccccc1)C2=O	-28%	-17%	10µM*	?
Cc1ccc(C(=O)O)cc1[N+](=O)[O-]	-9%	-1%	16%	18%
CCc1nn(Cc2cccc(F)c2)c(=O)c2cc3cc(C)ccc3n12	-1%	/	/	/
CCOC(=O)Cn1c(=O)oc2cc(S(=O)(=O)N3CCN(c4cccc(C)c4C)CC3)ccc21	0%	/	/	/
CC(C)CCNc1nc2c(c(=O)n(Cc3cccc(F)c3)c(=O)n2C)n1C	-25%	-5%	12µM*	?
CCC(=O)c1cn(CC(=O)Nc2ccccc2)c2ccccc12	3%	0%	?	-3%
CCOC(=O)C1=C[C@@]2(CC)CCCN3CCc4c(n1c1ccccc41)[C@H]32	/	/	-1%	6µM*
Cc1ccc(S(=O)(=O)NC(=O)c2ccc(-c3ccc(C)c4ccccc34)o2)cc1	?	-40%	-5%	3%
COc1cccc2cc(C(=O)Oc3ccccc3)c(=O)oc12	-16%	-7%	13µM*	6%
CN(c1ccccc1C(=O)NCc1ccccn1)S(C)(=O)=O	8%	0%	/	15µM*
O=c1c(-c2ccccc2)coc2c(CN3CCCCC3)c(O)ccc12	-37%	-6%	?	?
CN(C)CCCNCC(=O)c1c(-c2ccccc2)n(C)c2ccccc12	50µM*	-6%	?	/
COc1ccc(-c2sc3ccc(N4CCOCC4)cc3c2C#Cc2ccsc2)cc1	/	-1%	/	/
COc1cccc(CC2(CO)CCCN(Cc3ccccc3-c3ccco3)C2)c1 (stereo unspecified)	50µM*	1%	-5%	-8%
CCCOc1ccc(-c2nnn(CC(=O)c3ccc4c(c3)OCCO4)n2)cc1	1%	-10%	7.4µM*	?
C/C(=N\NC(=O)CN(c1ccccc1)S(=O)(=O)c1ccccc1[N+](=O)[O-])C(C)(C)C	-11%	-8%	12µM*	?
SMILES	Sm TGR inh	SARS PLpro yeast	Pf growth 96h	Pf growth 48h
CC(NC(=O)c1cccc(S(=O)(=O)N2CCc3ccccc32)c1)c1ccco1 (stereo unspecified)	-4%	0%	?	?
O=C(CN1CCN(c2ccccc2)CC1)Nc1ccccc1Sc1ccccc1	-7%	-2%	9.3µM*	?
O=S(=O)(NCc1cccc(Br)c1)c1ccc(-c2cc(C(F)(F)F)on2)s1	10%	/	/	/
O=Nc1c(-c2c(O)[nH]c3cc(Br)ccc23)[nH]c2ccccc12	-12%	-29%	4.7µM*	4.1µM*
Cc1cccc(OC2CCN(Cc3nc(CC4CC4)no3)CC2)c1	5%	0%	4.7µM*	9%
O=C1N(CCCCN2C(=O)C3(OCCO3)c3ccccc32)c2ccccc2C12OCCO2	-2%	7%	7%	0%
COc1ccc(C2c3sc(=O)[nH]c3SC3C4CCC(C4)C23)cc1OC (stereo unspecified)	-1%	-36%	9.3µM*	?
CCOc1ccccc1CNC(=O)CCCN1C(=O)COc2ccc(C)cc21	-5%	/	/	/
